This passage reports inhibition results from PubChem BioAssay AID565 (University of Pittsburgh Molecular Library Screening Center, 2006).

In all, about 65,000 compounds went through this assay and about 1,200 (1.8%) were called active. This excerpt belongs to a sample that is enriched for actives. A number with no mark means an inactive call. No stated cut-off is given here; in the data, active means inhibition above about 50%; inactive means the rest.

The experiment concerns the target Gag-Pol polyprotein (Human immunodeficiency virus type 1 group M subtype B (isolate HXB2)) (UniProt P04585). As to the kind of experiment: blockers of HIV-1 RNase H RNA/DNA cleavage – biochemical, fluorescence, primary screen (AID 565). The conditions noted are these: RT-RNase H RNA/DNA duplex cleavage, at 10 µM, hits give high values.
Take `CC(Sc1nncs1)C(=O)NCc1ccc2c(c1)OCO2` (configuration not stated): the inhibition was -19.3%.
Regarding `CC(=O)Oc1ccc(C)cc1N1C(=O)c2ccc(C(=O)O)cc2C1=O`, the inhibition was -4.48%.
For the compound `Cc1nc2nc(CSc3nc4ccccc4s3)cc(=O)n2[nH]1`, the inhibition was 4.18%.
Under `c1ccc2cc(OCCN3CCCC3)ccc2c1` stands -14.7%.
`C/C(=C\C(=O)c1ccc(Br)cc1)N1CCCCC1`: the inhibition was -18.6%.
As to `COc1ccc(N2C(=O)CN=C2Nc2cccc(C)c2C)cc1OC`, the inhibition was 93.2% (active).
Under `CCOC(=O)c1sc(NC(=O)c2cc(S(=O)(=O)N3CCOCC3)ccc2C)nc1C` stands 3.07%.
Under `CCc1nnc(NC(=O)CSc2nnc(Cc3ccccc3)n2-c2ccc(OC)cc2)s1` stands 10.7%; under `CSc1ccc(-c2c(C#N)c(N)nc3c2c(C)nn3-c2ccccc2)cc1`, -4.17%; under `O=C(CCn1c(=S)[nH]c2ccccc2c1=O)NCCCN1CCCC1=O`, -8.03%.
Under `CCCCCOC(=O)NCCOC(=O)Nc1ccc(C(=O)OCC)cc1` stands -14%; under `CCn1c(=N)c(S(=O)(=O)c2ccc(F)cc2)cc2c(=O)n3ccccc3nc21`, 2.52%; under `CCOC(=O)CSc1nc2c(c(=O)n(C)c(=O)n2C)n1Cc1ccccc1F`, -12.1%.
Consider `CCCSc1nc2c(c(=O)[nH]c(=O)n2C)n1CCc1ccccc1`, for which the inhibition is -11.9%.
Under `Cc1ccc(Cn2nnc3c(=O)n(CC(=O)N4CCCCC4)cnc32)cc1` stands -6.24%.
With `COc1ccccc1CNC(=O)CCCn1c(=O)c2ccccc2n(CC(=O)NC2CCCC2)c1=O` the figure was -18.8%; with `CCOC(=O)CSc1nnc(CNC(=O)c2cccs2)n1-c1ccccc1`, -126%.
With `COC(=O)c1cn(-c2ccccc2)nc1-c1cccnc1` the figure was -35.4%; with `CC(C)CCNC(=O)C1CCCN(S(=O)(=O)c2ccc(F)cc2)C1` (configuration not stated), -4.63%.
As to `COc1ccc(CCNc2ncnc3nc[nH]c23)cc1OC`, the inhibition was -5.66%.
As to `CCn1cc(NC(=O)Nc2ccc(OC)c(OC)c2)c(C(N)=O)n1`, the inhibition was 9.07%.
Under `COCCN(C(=O)CCC(=O)Nc1ccccn1)C(C(=O)NCCC(C)C)c1ccc(OC)cc1` (configuration not stated) stands 3.89%.
With `Cc1nc2ccc(C(=O)N3CCSCC3)cc2s1` the figure was -8.86%; with `Fc1ccc(OCc2nn3c(Cn4nnc5ccccc54)nnc3s2)cc1`, 77.8% (active); with `COc1ccc(-c2nc(CS(=O)CC(=O)NCc3ccccn3)c(C)o2)cc1` (configuration not stated), 2.69%.
Under `CCOC(=O)c1nc(N)sc1C(=O)OCC` stands -13.4%; under `COc1ccccc1NC(=O)C1=C(C)NC2=C(C(=O)CCC2)C1c1ccc(C)o1` (configuration not stated), -19.4%.
In the case of `COc1ccc(N2CCN(C(=O)CSc3nc4cc(OC)c(OC)cc4cc3C#N)CC2)cc1`, the inhibition was 36.4%.
For `Nc1ccc(-c2nnc(-c3ccc(-c4ccccc4)cc3)o2)cc1`, the inhibition is 80.5% (active).
Under `O=c1cc(-c2ccccc2)nc(N2CCCCC2)[nH]1` stands -11.7%.
Under `CC(Oc1ccc(Cl)cc1)C(=O)Nc1ncccn1` (configuration not stated) stands -1.55%; under `Cn1c(CNc2nc(-c3ccccc3)cs2)nnc1SCC(=O)c1ccccc1`, -5.65%.
On to `NC(=O)Cn1c(=O)oc2ccccc21`, for which the inhibition is 96.3% (active).
For the compound `Fc1ccc(-c2ccc(-c3nn4c(-c5ccco5)nnc4s3)o2)cc1`, the inhibition is 65.8% (active).
For the compound `Nc1scc(-c2ccncc2)c1Cl`, the inhibition is -13.4%.
With `CCOC(=O)C1CCN(Cc2coc3ccc(Cl)cc3c2=O)CC1` the figure was 2.73%.
For the compound `CCOC(=O)Cn1c(SC)nc2sc3c(c2c1=O)CC(C)(C)OC3`, the inhibition was -12.4%.
With `O=C(Nc1ccc(-c2nnc(-c3ccccc3)o2)cc1)c1ccc(Br)o1`, the inhibition is -4.57%.
Under `CCC(=O)NC(=Nc1nc2ccccc2s1)NC(=O)CC` stands -21.2%.
With `CCN(CC)c1ccc2oc(=O)c(C)nc2c1` the figure was 68.2% (active); with `Cc1ccc2[nH]c3c(c2c1)CN(C(=O)CN1CCN(c2ccccc2)CC1)CC3`, -8.5%; with `Cc1nnc(SCCCn2c(N3CCCCC3)nc3c2c(=O)[nH]c(=O)n3C)s1`, -3.25%.
With `N#Cc1c(N)sc2c1CCN(C(=O)OCc1ccccc1)C2` the figure was 52% (active); with `O=C(c1ccccc1-c1ccccc1)N1CCOCC1`, 4.44%.
With `COCCCNC(=O)Cn1cc(C(=O)C2CC2)c2ccccc21`, the inhibition is -5.05%.
Regarding `CCOC(=O)c1ccccc1NC(=O)CC1Nc2ccccc2NC1=O` (configuration not stated), the inhibition is 71.6% (active).
Under `Cc1cc(C)n(C(=O)c2ccc(S(=O)(=O)N3CCCC3)cc2)n1` stands -7.85%.
With `Cc1ccc2c(c1)N(CCCC(=O)NCc1cccnc1)C(=O)CO2` the figure was -14.5%.
Turning to `Cc1ccnc(-n2sc3ccccc3c2=O)n1`, the inhibition is 84.5% (active).
In the case of `CCOC(=O)Cc1csc(NC(=O)Nc2ccccc2)n1`, the inhibition was -23.4%.
Under `CCc1ccc2oc(=O)cc(CN3CCCCC3C)c2c1` (configuration not stated) stands -13.3%.
Under `COc1ccc(C(=O)NC(=O)CSc2nnc(-c3ccco3)n2-c2ccccc2)cc1` stands -5.53%; under `Cc1nnc(NC(=O)CCC(=O)N2CCC(C)CC2)s1`, -0.8%; under `CC(=O)Nc1ccc(S(=O)(=O)N2CCN(CCCOc3cc(C)ccc3C)CC2)cc1`, -8.05%.
Turning to `c1ccc(-n2ncc3c2ncn2c(CSc4nc5ccccc5s4)nnc32)cc1`, the inhibition is 63.5% (active).
With `Cc1ccccc1NC(=O)Cc1nnc(SCC(=O)N2CCN(c3ccccc3)CC2)n1C` the figure was 1.53%; with `CCOC(=O)CSC1=C(C#N)C(c2ccco2)C(C(=O)OCc2ccccc2)=C(C)N1` (configuration not stated), -11.6%.
With `Cc1ccc2nc(NC3=NCN(CCc4ccccc4)CN3)nc(C)c2c1` the figure was 11.4%; with `CCCc1nnc(NC(=O)CN2C(=O)c3ccccc3S2(=O)=O)s1`, 89.7% (active); with `O=P(O)(CP(=O)(c1ccccc1)c1ccccc1)c1ccccc1`, -16.3%.
Regarding `CCOC(=O)c1c(NC(=O)CSc2nnc(Cc3csc(N)n3)n2C)sc(C)c1C`, the inhibition is -19.7%.
On to `CCCC(=O)N1CCc2[nH]c3ccccc3c2C1`, for which the inhibition is 51.2% (active).
